Experimental data as given in PubChem BioAssay (NCI).
Compounds without any hit were thinned out: in the full panel of roughly 83,000, 20% have a hit.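 The endpoint reported here, percent growth, reads 100 for growth as untreated, 0 for no net growth and -100 for all cells dead.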 Unmarked numbers belong to inactive results. Activity calls are given as the source filed them. Rule for the calls: active = growth percent below 10; inactive = the rest.

What follows are molecules tested on BT-549 breast (assay: NCI-60 one-dose screen, 48 h (100 = growth as untreated, 0 = no growth, -100 = all killed)). Settings: 10 µM unless noted.

Structure (SMILES)	growth
Cc1cc(C)n(CC(=O)Nc2ccc(-c3nc4ccccc4s3)cc2)n1	115%
CNS(=O)(=O)Nc1nccc(Cc2c(C)c3ccc(Oc4ncccn4)cc3oc2=O)c1F	68.6%
C[C@@H](Oc1cc(-n2cnc3ccc(CN4CCN(C)CC4)cc32)sc1C(N)=O)c1ccccc1C(F)(F)F	24.9%
COc1ccc(Cl)c(Nc2nc3ccccc3nc2NS(=O)(=O)c2cccc(NC(=O)C(C)(C)N)c2)c1	28%
COc1ccc(-c2ccc3c(N4CCOC[C@@H]4C)nc(N4CCOC[C@@H]4C)nc3n2)cc1CO	-6.65% (active)
O=C(Nc1cccc(Cl)c1)Nc1ncc(CCNc2ncnc3ccsc23)s1	0.164% (active)
C#Cc1cccc(Nc2ncnc3cc(OCCOC)c(OCCOC)cc23)c1	68.6%
O=C(Nc1ccc(Nc2ncnc3sc4c(c23)CCOC4)cc1)Nc1ccc(Cl)c(C(F)(F)F)c1	89.1%
CCCCN1C(=O)c2cccc3c(-c4ccc5c(c4)ncn5C4CCCCC4)ccc(c23)C1=O	99.4%
COc1cc(Nc2c(C#N)cnc3cc(OCCCN4CCN(C)CC4)c(OC)cc23)c(Cl)cc1Cl	85.2%
COc1ncc(-c2ccc3nccc(-c4ccnnc4)c3c2)cc1NS(=O)(=O)c1ccc(F)cc1F	-31.7% (active)
C/C(=C(/c1ccc(Cl)cc1)c1ccc(OCCN2CCCC2)cc1)c1ccccc1	73.4%
COc1cc(OC)c(/C=C/S(=O)(=O)Cc2ccc(OC)c(NCC(=O)O)c2)c(OC)c1	6.04% (active)
Nc1ncnc2c1ccn2-c1cccc(NC(=O)c2ccc(N3CCOCC3)c(C(F)(F)F)c2)c1	57.5%
C/C=C/C=N/NC(=S)Nc1ccccc1	96.5%
C=CC(=O)Nc1cc(Nc2nccc(-c3cn(C)c4ccccc34)n2)c(OC)cc1N(C)CCN(C)C	-39.7% (active)
C[C@@H](NC(=O)c1ncnc(N)c1Cl)c1ncc(C(=O)Nc2cc(C(F)(F)F)c(Cl)cn2)s1	110%
COc1cc2c(Oc3ccc4[nH]c(C)cc4c3F)ncnc2cc1OCCCN1CCCC1	85.5%

Structure (SMILES)	growth
NC[C@@](O)(c1ccc(Cl)cc1)c1ccc(-c2cn[nH]c2)cc1	14.6%
Cc1cc(O)cc(-c2c(-c3ccnc(-c4cccnc4)c3)cnn2C)c1	75.1%
CS(=O)(=O)N1CCN(Cc2cc3nc(-c4cccc5[nH]ncc45)nc(N4CCOCC4)c3s2)CC1	18.2%
CN[C@@H]1C[C@H]2O[C@@](C)([C@@H]1OC)n1c3ccccc3c3c4c(c5c6ccccc6n2c5c31)C(=O)N[C@H]4O	-88.5% (active)
O=c1[nH]ccc2c(S(=O)(=O)N3CCCNCC3)cccc12	61.3%
CCN(CCCOc1ccc2c(Nc3cc(CC(=O)Nc4cccc(F)c4)[nH]n3)ncnc2c1)CCOP(=O)(O)O	75.9%
Cn1cc(-c2cnn3c(N)c(Br)c([C@@H]4CCCNC4)nc23)cn1	52.1%
C[C@@H](Nc1cc(F)cc(F)c1)c1cc(C(=O)N(C)C)cc2c(=O)cc(N3CCOCC3)oc12	34.2%
COc1ccc2c(CCCc3ccc(Cl)cc3Cl)c3[n+](cc2c1OC)CCc1cc2c(cc1-3)OCO2	-28% (active)
Cn1c(=O)c(F)c(Nc2ccc(I)cc2F)c2c(=O)n(C[C@@H](O)CO)cnc21	60.6%
CC(C)(C)c1cnc(CSc2cnc(NC(=O)C3CCNCC3)s2)o1	0.761% (active)
NC1(C(=O)N[C@@H](CCO)c2ccc(Cl)cc2)CCN(c2ncnc3[nH]ccc23)CC1	-9.59% (active)
COC(=O)c1ccc2c(C(=Nc3ccc(N(C)C(=O)CN4CCN(C)CC4)cc3)c3ccccc3)c(O)[nH]c2c1	55.8%
CS(=O)(=O)CCNCc1ccc(-c2ccc3ncnc(Nc4ccc(OCc5cccc(F)c5)c(Cl)c4)c3c2)o1	8.25% (active)
C1=C\COCc2cc(ccc2OCCN2CCCC2)Nc2nccc(n2)-c2cccc(c2)COC/1	21.9%
O=C(Nc1cn[nH]c1-c1nc2ccc(CN3CCOCC3)cc2[nH]1)NC1CC1	2.57% (active)
Cc1cc2c(-c3nc4ccccn4c3N)c(O)c(O)cc2c(O)c1-c1c(C)cc2c(-c3nc4ccccn4c3N)c(O)c(O)cc2c1O	21.2%
